From PubChem BioAssay (NCI)
About 79,000 compounds went through this panel and 15% of them were active in at least one assay; those are over-represented in the sample as a whole. Active and inactive are the calls of the source. No stated cut-off is given here; in the data, active means growth inhibition above about 70%; inactive means the rest.

Tests used:
[1] = NCI Yeast Anticancer Drug Screen. Data for the rad52 strain (AID 147);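 further: 0% = growth of vehicle-treated control cultures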; conditions: S. cerevisiae rad52 mutant growth inhibition, hits give high values
In short: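 Yeast strain carrying a DNA damage repair alteration was exposed to test compounds. Growth inhibition was measured relative to vehicle-treated controls.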

[2] = NCI Yeast Anticancer Drug Screen. Data for the rad50EPP+ strain (AID 151);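 further: 0% = growth of vehicle-treated control cultures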; conditions: S. cerevisiae rad50 mutant strain, hits give high values
In short: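 Yeast strain carrying rad50 alteration (rad50EPP+) exposed to compounds; growth inhibition measured relative to vehicle-treated controls.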

[3] = NCI Yeast Anticancer Drug Screen. Data for the mgt1 strain (AID 153); conditions: S. cerevisiae mgt1 mutant growth inhibition, hits give high values
In short: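 Yeast mgt1 strain (DNA repair/cell-cycle alteration panel) exposed to compounds; growth inhibition measured relative to vehicle-treated controls.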

[4] = NCI Yeast Anticancer Drug Screen. Data for the rad50 strain (AID 155);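 further: 0% = growth of vehicle-only cultures of the same strain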; conditions: S. cerevisiae rad50 strain growth inhibition, hits give high values
In short: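 DNA repair mutant yeast, compound exposure, growth read-out; inhibition is taken relative to vehicle.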

[5] = NCI Yeast Anticancer Drug Screen. Data for the mec2-1 strain (AID 157); conditions: S. cerevisiae mec2-1 strain, hits give high values
In short: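 mec2-1 yeast strain, carrying an alteration in DNA damage repair or cell cycle control, was exposed to compounds; growth inhibition was measured relative to vehicle-treated controls.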

[6] = NCI Yeast Anticancer Drug Screen. Data for the rad14 strain (AID 159);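 further: 0% = growth of vehicle-treated control cultures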; conditions: S. cerevisiae rad14 strain growth inhibition, hits give high values
In short: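 DNA repair-defective yeast, compound-exposed; % growth inhibition derived by comparison with vehicle-treated controls.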

[7] = NCI Yeast Anticancer Drug Screen. Data for the sgs1 mgt1 strain (AID 161);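 further: 0% = growth of cultures given vehicle only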; conditions: S. cerevisiae sgs1 mgt1 strain, hits give high values
In short: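 This yeast growth screen uses a strain with defined DNA-repair lesions; compound-treated growth is compared with vehicle-treated growth.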

[8] = NCI Yeast Anticancer Drug Screen. Data for the CLN2oe strain (AID 163);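 further: 0% = growth of vehicle-only control cultures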; conditions: S. cerevisiae CLN2oe strain, hits give high values
In short: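 Yeast cells carrying a defined cell-cycle control alteration were exposed to test compounds. Growth inhibition was scored against vehicle-treated control cultures.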

[9] = NCI Yeast Anticancer Drug Screen. Data for the cln2 rad14 strain (AID 165);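 further: 0% = growth equal to vehicle treated cultures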; conditions: S. cerevisiae cln2 rad14 strain, hits give high values
In short: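 Yeast carrying cln2 and rad14 alterations (cell cycle control and DNA damage repair) were exposed to compounds. Growth inhibition was measured against vehicle-treated controls.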

[10] = NCI Yeast Anticancer Drug Screen. Data for the bub3 strain (AID 167); conditions: S. cerevisiae bub3 mutant strain, hits give high values
In short: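 In this screen, a yeast mutant lacking normal mitotic checkpoint function is challenged with compound. Relative growth versus vehicle gives the inhibition value.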

[11] = NCI Yeast Anticancer Drug Screen. Data for the wt2 strain (AID 169);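 further: 0% = growth of vehicle-treated yeast cultures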; conditions: S. cerevisiae wt2 strain growth inhibition, hits give high values
In short: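 Yeast cells were exposed to test compounds, and growth inhibition was measured relative to vehicle-treated controls.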

[12] = NCI Yeast Anticancer Drug Screen. Data for the mlh1 strain (AID 171);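 further: 0% = growth of vehicle-treated control cultures of the same strain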; conditions: S. cerevisiae mlh1 strain growth inhibition, hits give high values
In short: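 Yeast carrying a defined genetic alteration in DNA damage repair or cell cycle control were exposed to test compounds. Growth inhibition was measured relative to vehicle-treated controls.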

[13] = NCI Yeast Anticancer Drug Screen. Data for the sgs1 strain (AID 173);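 further: 0% = growth of vehicle-only control cultures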; conditions: S. cerevisiae sgs1 mutant, hits give high values
In short: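 Yeast mutant strains carrying defined defects in DNA damage repair or cell cycle control were exposed to test compounds. Growth inhibition was scored against vehicle-treated controls.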

[14] = NCI Yeast Anticancer Drug Screen. Data for the mlh1 rad18 strain (AID 175); conditions: S. cerevisiae mlh1 rad18 strain growth inhibition, hits give high values
In short: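 Growth inhibition of the yeast strain was measured after compound exposure and expressed relative to vehicle-treated controls. The strain carries defined defects in DNA damage repair.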

[15] = NCI Yeast Anticancer Drug Screen. Data for the rad18 strain (AID 177); conditions: S. cerevisiae rad18 mutant growth inhibition, hits give high values
In short: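 Yeast carrying a defined DNA damage repair alteration were exposed to compounds. Growth inhibition was expressed relative to vehicle-treated controls.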

[16] = at 5.0 µM (retest, dose inferred, filed as 0.5)
[17] = at 50.0 µM (retest, dose inferred, filed as 5.0)

Measured: growth inhibition

O=c1c2ccccc2nc(-c2cccc([N+](=O)[O-])c2)n1O
active: [1]; at 11.0 µM 83% | [1]; at 33.0 µM 91% | [1]; at 100.0 µM 91% | [3]; at 33.0 µM 85% | [3]; at 100.0 µM 90% | [4]; at 11.0 µM 76% | [4]; at 33.0 µM 89% | [4]; [17] 97% | [4]; at 50.0 µM 97.8% | [4]; at 100.0 µM 91% | [5]; [17] 95% | [5]; at 50.0 µM 97.7% | [6]; at 3.7 µM 73% | [6]; at 11.0 µM 93% | [6]; at 33.0 µM 97% | [6]; at 100.0 µM 97% | [7]; [17] 97% | [7]; at 50.0 µM 98% | [9]; [17] 76% | [9]; at 50.0 µM 87.2% | [10]; [16] 71% | [10]; [17] 96% | [10]; at 50.0 µM 84.8% | [10]; at 100.0 µM 70% | [11]; at 11.0 µM 87% | [11]; at 33.0 µM 94% | [11]; at 100.0 µM 95% | [12]; at 11.0 µM 71% | [12]; at 33.0 µM 78% | [12]; at 100.0 µM 90% | [13]; at 3.7 µM 72% | [13]; at 11.0 µM 91% | [13]; at 33.0 µM 94% | [13]; at 100.0 µM 95% | [14]; [17] 98% | [14]; at 50.0 µM 98.1% | [15]; at 11.0 µM 88% | [15]; at 33.0 µM 92% | [15]; at 100.0 µM 92%
inactive: [1]; at 1.2 µM 17% | [1]; at 3.7 µM 45% | [2]; at 1.2 µM -9% | [2]; at 3.7 µM -5% | [2]; at 11.0 µM 13% | [2]; at 33.0 µM 35% | [2]; at 100.0 µM 65% | [3]; at 1.2 µM 13% | [3]; at 3.7 µM 21% | [3]; at 11.0 µM 52% | [4]; at 1.2 µM 14% | [4]; at 3.7 µM 31% | [4]; [16] 12% | [5]; at 1.2 µM 14% | [5]; at 3.7 µM 19% | [5]; [16] 7% | [5]; at 11.0 µM 37% | [5]; at 33.0 µM 58% | [5]; at 100.0 µM 68% | [6]; at 1.2 µM 36% | [7]; [16] 26% | [8]; at 1.2 µM 6% | [8]; at 3.7 µM 15% | [8]; at 11.0 µM 33% | [8]; at 33.0 µM 46% | [8]; at 100.0 µM 51% | [9]; [16] -20% | [10]; at 1.2 µM -4% | [10]; at 3.7 µM 5% | [10]; at 11.0 µM 43% | [10]; at 33.0 µM 59% | [11]; at 1.2 µM 25% | [11]; at 3.7 µM 49% | [12]; at 1.2 µM 16% | [12]; at 3.7 µM 29% | [13]; at 1.2 µM 37% | [14]; [16] 21% | [15]; at 1.2 µM 37% | [15]; at 3.7 µM 64%
